# Experimental data from publication PMC7862700, “An all-to-all approach to the identification of sequence-specific readers for epigenetic DNA modifications on cytosine”.
# How the values were obtained:
# Assay in all cases: DAPPL (digital affinity profiling via proximity ligation, sequencing); 10 mM Tris-HCl pH 7.5, 50 mM NaCl, 1 mM DTT, 4% glycerol, room temperature, 30 min; GST-TFs on glutathione beads, 16-mer random dsDNA library, 0.1% formaldehyde crosslink after washing; high values mean tight binding
# FLI1 = biological target: T1, FLI1 (Homo sapiens, UniProt Q01543 1-452); conditions: protein: recombinant; tags: N-terminal GST; dsDNA, one strand shown
# T1 sequence: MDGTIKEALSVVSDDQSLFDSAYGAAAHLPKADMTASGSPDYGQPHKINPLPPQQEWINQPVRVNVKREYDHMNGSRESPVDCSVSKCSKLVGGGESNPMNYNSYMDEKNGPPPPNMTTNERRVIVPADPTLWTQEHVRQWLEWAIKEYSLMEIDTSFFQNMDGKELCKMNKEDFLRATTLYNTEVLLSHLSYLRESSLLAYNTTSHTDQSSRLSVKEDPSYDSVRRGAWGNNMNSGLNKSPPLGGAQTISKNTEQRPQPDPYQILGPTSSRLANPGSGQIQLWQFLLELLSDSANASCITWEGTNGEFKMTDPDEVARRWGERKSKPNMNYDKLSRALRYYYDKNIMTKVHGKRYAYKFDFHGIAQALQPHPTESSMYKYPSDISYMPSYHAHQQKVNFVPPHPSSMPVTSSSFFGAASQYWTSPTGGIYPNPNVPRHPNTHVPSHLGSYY
# In short: (§1)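 Binding signal is given per hexamer as its read frequency for a factor divided by its frequency in the tag-only sample. GST-fused human transcription factors were expressed in yeast, captured on glutathione beads, barcoded with DNA and pooled with that sample, then incubated with 200 nmole of a 16-mer random double-stranded DNA library in Tris/NaCl/DTT/glycerol buffer for 30 min at room temperature. The pools were then washed, crosslinked, proximity-ligated, amplified by PCR and sequenced on an Illumina NextSeq500.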
# ELK1 = biological target: T2, ELK1 (Homo sapiens, UniProt P19419 1-428); conditions: protein: recombinant; tags: N-terminal GST; dsDNA, one strand shown
# T2 sequence: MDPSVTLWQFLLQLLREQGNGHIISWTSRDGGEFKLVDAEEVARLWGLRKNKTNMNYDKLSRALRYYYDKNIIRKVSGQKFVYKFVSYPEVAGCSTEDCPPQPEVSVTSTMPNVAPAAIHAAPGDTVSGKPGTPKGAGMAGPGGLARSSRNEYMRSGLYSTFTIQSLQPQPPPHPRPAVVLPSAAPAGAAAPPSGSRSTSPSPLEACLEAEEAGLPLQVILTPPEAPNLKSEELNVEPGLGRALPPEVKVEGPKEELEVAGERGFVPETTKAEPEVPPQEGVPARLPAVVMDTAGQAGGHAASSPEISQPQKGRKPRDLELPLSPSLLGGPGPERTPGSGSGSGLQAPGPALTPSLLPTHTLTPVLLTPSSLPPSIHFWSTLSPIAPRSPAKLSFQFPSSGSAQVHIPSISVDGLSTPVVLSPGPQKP
# In short: as §1
# GABPA = biological target: T3, GABPA (Homo sapiens, UniProt Q06546 1-454); conditions: protein: recombinant; tags: N-terminal GST; dsDNA, one strand shown
# T3 sequence: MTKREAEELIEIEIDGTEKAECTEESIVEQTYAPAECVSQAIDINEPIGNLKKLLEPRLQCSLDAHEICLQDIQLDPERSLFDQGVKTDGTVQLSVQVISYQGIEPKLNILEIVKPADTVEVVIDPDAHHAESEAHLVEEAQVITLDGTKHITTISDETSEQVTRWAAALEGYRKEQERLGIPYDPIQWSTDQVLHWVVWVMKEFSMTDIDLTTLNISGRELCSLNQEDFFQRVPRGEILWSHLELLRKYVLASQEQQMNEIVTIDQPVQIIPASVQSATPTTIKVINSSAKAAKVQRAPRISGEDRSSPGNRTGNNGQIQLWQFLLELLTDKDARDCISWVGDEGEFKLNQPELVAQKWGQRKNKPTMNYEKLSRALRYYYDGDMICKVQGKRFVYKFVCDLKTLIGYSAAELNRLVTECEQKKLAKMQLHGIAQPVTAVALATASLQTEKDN
# In short: as §1
# ERG = biological target: T4, ERG (Homo sapiens, UniProt P11308 1-479); conditions: protein: recombinant; tags: N-terminal GST; dsDNA, one strand shown
# T4 sequence: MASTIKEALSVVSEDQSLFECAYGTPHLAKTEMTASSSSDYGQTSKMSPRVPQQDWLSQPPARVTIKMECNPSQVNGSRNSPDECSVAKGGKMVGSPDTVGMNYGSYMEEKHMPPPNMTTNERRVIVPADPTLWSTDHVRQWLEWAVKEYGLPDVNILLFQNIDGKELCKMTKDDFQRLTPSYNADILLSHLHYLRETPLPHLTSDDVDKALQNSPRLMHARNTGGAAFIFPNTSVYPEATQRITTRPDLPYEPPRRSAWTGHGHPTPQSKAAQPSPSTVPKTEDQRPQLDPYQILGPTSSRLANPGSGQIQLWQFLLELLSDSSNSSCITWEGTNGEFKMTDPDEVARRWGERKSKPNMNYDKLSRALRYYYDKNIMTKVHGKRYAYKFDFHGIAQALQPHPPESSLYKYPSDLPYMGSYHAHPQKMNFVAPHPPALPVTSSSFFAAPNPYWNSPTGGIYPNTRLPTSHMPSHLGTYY
# In short: as §1
# ELF1 = ELF1 (Homo sapiens, UniProt P32519 1-619); conditions: protein: recombinant; tags: N-terminal GST; dsDNA, one strand shown
# Chain of ELF1 (P32519 whole entry): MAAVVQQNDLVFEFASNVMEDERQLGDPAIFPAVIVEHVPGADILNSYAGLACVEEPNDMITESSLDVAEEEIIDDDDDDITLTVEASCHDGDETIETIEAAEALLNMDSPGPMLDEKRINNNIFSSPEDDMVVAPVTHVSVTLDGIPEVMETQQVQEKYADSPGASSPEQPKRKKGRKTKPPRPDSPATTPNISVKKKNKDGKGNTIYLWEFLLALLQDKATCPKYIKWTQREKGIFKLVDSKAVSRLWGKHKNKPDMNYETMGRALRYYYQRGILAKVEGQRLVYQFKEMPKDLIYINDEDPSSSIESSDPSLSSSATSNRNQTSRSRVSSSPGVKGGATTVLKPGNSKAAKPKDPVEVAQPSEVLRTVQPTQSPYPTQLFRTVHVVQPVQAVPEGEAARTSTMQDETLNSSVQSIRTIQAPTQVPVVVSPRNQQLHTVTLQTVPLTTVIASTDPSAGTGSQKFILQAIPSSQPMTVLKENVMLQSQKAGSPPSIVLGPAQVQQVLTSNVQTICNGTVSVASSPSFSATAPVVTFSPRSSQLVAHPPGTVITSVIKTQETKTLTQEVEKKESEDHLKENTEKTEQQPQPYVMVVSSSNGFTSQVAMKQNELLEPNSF
# In short: as §1
# EHF = biological target: T5, EHF (Homo sapiens, UniProt Q9NZC4 1-300); conditions: protein: recombinant; tags: N-terminal GST; dsDNA, one strand shown
# T5 sequence: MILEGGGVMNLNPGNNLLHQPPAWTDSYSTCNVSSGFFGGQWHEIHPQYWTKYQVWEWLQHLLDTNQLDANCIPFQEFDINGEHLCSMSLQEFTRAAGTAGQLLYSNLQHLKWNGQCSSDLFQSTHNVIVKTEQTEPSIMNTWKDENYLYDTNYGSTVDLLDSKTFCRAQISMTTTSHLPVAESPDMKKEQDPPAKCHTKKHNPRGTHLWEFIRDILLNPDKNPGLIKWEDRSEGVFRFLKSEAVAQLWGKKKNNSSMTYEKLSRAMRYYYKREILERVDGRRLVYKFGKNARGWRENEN
# In short: as §1
# SPI1 = SPI1 (Homo sapiens, UniProt P17947 1-270); conditions: protein: recombinant; tags: N-terminal GST; dsDNA, one strand shown
# In short: as §1
# SPIB = SPIB (Homo sapiens, UniProt Q01892 1-262); conditions: protein: recombinant; tags: N-terminal GST; dsDNA, one strand shown
# Chain of SPIB (Q01892 whole entry): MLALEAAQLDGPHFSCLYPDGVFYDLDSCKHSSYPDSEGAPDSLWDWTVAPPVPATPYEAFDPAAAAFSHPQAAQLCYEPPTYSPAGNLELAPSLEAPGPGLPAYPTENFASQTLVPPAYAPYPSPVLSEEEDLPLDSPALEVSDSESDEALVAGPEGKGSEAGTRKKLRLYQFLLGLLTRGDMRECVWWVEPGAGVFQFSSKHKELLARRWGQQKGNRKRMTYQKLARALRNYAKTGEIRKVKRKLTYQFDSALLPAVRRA
# In short: as §1
# ELK3 = biological target: T6, ELK3 (Homo sapiens, UniProt P41970 1-407); conditions: protein: recombinant; tags: N-terminal GST; dsDNA, one strand shown
# T6 sequence: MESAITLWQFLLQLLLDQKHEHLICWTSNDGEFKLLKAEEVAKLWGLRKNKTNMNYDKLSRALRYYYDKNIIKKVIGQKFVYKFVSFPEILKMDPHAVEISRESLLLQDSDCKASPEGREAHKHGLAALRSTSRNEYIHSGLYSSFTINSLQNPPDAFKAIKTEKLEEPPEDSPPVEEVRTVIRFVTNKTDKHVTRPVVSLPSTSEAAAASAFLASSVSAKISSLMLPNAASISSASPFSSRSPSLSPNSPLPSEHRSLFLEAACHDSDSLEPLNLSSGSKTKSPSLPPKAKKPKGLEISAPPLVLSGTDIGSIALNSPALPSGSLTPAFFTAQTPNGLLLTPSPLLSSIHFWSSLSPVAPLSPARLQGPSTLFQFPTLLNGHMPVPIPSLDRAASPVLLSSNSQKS
# In short: as §1
# FEV = biological target: T7, FEV (Homo sapiens, UniProt Q99581 1-238); conditions: protein: recombinant; tags: N-terminal GST; dsDNA, one strand shown
# T7 sequence: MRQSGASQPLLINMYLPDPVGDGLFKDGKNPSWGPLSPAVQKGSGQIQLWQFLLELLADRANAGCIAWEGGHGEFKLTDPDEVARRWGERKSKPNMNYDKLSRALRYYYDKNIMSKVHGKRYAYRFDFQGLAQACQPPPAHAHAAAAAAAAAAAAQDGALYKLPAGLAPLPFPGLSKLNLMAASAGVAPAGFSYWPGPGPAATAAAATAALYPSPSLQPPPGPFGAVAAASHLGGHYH
# In short: as §1
# ETV5 = ETV5 (Homo sapiens, UniProt P41161 1-510); conditions: protein: recombinant; tags: N-terminal GST; dsDNA, one strand shown
# Chain of ETV5 (P41161 whole entry): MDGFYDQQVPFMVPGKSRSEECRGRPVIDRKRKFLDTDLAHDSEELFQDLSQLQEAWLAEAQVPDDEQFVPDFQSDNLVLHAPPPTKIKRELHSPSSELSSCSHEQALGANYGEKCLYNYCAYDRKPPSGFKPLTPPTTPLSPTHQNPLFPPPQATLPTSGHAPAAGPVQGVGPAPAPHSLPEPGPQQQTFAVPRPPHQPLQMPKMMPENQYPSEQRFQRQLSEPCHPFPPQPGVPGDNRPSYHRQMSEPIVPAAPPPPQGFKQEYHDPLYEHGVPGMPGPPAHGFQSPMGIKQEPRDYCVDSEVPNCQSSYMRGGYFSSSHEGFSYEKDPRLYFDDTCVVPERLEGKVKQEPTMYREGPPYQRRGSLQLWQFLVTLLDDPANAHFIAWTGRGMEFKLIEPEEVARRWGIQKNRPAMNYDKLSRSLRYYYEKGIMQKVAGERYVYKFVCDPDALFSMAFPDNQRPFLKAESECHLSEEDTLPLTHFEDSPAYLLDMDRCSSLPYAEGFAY
# In short: as §1
# HSF1 = HSF1 (Homo sapiens, UniProt Q00613 1-529); conditions: protein: recombinant; tags: N-terminal GST; chain copies: 3; dsDNA, one strand shown
# Chain of HSF1 (Q00613 whole entry): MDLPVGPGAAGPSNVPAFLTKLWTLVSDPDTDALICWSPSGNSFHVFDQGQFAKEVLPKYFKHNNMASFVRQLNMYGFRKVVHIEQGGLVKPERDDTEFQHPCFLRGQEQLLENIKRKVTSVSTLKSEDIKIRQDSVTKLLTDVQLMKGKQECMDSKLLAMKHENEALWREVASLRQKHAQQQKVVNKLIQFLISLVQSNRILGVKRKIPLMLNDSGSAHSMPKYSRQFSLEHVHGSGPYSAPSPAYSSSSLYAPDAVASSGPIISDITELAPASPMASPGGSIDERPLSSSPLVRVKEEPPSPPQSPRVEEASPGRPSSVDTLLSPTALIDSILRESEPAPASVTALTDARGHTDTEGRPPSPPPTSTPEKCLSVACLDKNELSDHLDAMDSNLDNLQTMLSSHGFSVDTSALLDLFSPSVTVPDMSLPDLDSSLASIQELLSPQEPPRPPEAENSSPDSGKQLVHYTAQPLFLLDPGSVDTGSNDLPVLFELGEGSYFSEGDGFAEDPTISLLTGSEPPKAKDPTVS
# In short: as §1
# SPIC = biological target: T8, SPIC (Homo sapiens, UniProt Q8N5J4 1-248); conditions: protein: recombinant; tags: N-terminal GST; dsDNA, one strand shown
# T8 sequence: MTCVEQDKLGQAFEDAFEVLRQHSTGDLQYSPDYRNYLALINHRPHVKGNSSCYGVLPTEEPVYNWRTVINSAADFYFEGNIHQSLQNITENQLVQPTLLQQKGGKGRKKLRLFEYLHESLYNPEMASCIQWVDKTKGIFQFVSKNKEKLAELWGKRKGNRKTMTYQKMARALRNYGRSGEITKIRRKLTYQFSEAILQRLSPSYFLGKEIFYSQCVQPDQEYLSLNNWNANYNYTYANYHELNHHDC
# In short: as §1
# ELF4 = ELF4 (Homo sapiens, UniProt Q99607 1-663); conditions: protein: recombinant; tags: N-terminal GST; dsDNA, one strand shown
# Chain of ELF4 (Q99607 whole entry): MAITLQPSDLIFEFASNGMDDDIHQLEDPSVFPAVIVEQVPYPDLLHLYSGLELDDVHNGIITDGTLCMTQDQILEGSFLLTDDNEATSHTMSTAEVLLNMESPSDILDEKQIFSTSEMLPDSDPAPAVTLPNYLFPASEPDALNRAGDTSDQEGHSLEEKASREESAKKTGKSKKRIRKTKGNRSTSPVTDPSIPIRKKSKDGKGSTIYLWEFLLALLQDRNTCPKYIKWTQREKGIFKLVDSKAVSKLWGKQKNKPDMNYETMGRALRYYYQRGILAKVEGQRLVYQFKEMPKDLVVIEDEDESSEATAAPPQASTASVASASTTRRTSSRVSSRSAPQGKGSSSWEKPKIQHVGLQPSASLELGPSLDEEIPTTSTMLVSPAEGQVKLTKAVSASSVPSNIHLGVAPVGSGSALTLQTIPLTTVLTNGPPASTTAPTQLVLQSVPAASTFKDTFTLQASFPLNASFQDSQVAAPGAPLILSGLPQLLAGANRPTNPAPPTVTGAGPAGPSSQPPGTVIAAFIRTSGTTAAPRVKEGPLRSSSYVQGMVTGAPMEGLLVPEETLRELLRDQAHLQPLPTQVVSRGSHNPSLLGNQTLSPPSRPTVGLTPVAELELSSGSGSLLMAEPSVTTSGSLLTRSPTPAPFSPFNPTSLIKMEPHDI
# In short: as §1
# ELK4 = biological target: T9, ELK4 (Homo sapiens, UniProt P28324-2 1-405); conditions: protein: recombinant; tags: N-terminal GST; dsDNA, one strand shown
# T9 sequence: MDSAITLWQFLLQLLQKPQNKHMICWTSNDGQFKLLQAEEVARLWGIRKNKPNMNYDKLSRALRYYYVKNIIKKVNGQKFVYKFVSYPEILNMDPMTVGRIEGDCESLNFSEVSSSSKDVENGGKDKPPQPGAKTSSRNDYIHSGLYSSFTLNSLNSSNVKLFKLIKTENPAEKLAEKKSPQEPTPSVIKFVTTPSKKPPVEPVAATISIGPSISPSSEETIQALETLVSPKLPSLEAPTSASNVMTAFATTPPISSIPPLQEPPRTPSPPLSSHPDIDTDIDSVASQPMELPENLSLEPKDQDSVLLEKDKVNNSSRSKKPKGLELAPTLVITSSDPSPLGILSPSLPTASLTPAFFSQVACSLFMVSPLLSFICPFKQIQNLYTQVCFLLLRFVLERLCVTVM
# In short: as §1
# ETV2 = biological target: T10, ETV2 (Homo sapiens, UniProt O00321 1-342); conditions: protein: recombinant; tags: N-terminal GST; dsDNA, one strand shown
# T10 sequence: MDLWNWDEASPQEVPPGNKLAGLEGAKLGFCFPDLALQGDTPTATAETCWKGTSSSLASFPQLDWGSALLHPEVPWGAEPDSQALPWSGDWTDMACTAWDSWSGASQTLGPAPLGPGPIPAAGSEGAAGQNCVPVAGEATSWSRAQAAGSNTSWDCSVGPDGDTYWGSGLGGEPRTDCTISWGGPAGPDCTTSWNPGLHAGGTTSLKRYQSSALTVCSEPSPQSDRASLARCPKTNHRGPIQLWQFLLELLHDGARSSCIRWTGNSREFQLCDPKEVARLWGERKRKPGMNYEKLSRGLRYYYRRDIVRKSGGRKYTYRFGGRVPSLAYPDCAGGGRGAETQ
# In short: as §1
# ELF3 = biological target: T11, ELF3 (Homo sapiens, UniProt P78545 1-371); conditions: protein: recombinant; tags: N-terminal GST; dsDNA, one strand shown
# T11 sequence: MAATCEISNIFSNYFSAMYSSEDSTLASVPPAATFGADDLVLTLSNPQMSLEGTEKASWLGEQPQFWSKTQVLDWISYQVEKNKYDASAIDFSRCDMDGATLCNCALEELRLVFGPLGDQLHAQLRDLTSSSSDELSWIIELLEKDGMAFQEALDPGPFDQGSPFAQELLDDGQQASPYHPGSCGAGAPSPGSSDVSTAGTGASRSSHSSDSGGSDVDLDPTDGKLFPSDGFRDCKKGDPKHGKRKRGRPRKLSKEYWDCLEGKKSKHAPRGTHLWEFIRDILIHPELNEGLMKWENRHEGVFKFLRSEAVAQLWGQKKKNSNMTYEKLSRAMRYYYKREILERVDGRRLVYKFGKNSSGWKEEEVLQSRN
# In short: as §1
# CRX = CRX (Homo sapiens, UniProt O43186 1-299); conditions: protein: recombinant; tags: N-terminal GST; dsDNA, one strand shown
# Chain of CRX (O43186 whole entry): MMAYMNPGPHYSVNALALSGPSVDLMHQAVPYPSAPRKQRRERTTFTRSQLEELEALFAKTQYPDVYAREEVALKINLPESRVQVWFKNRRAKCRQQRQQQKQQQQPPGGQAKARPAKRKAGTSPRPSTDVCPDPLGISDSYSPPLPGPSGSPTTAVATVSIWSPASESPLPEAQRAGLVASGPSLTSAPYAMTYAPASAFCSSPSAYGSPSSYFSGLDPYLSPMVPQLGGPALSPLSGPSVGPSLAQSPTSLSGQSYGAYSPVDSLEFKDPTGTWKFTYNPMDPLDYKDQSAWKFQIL
# In short: as §1
# ETV1 = ETV1 (Homo sapiens, UniProt P50549 1-477); conditions: protein: recombinant; tags: N-terminal GST; dsDNA, one strand shown
# Chain of ETV1 (P50549 whole entry): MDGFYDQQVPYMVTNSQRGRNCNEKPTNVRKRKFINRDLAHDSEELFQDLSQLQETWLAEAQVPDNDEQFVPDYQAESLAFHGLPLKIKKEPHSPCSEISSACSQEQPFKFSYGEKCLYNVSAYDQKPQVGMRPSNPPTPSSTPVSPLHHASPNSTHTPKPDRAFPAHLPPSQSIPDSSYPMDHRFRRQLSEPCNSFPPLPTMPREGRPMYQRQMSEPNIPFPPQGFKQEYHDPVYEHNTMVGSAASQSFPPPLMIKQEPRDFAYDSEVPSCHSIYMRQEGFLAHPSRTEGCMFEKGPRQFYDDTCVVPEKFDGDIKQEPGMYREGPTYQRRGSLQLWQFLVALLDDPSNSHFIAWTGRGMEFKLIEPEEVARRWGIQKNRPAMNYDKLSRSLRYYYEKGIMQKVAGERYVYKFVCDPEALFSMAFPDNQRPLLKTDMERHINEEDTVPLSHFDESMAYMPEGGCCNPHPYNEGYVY
# In short: as §1
sequence,measurement,setting,value
AACAAT,binding signal,FLI1,"1.31 fold enrichment (6-mer frequency, TF over GST control)"
same,binding signal,ELK1,"1.29 fold enrichment (6-mer frequency, TF over GST control)"
same,binding signal,GABPA,"1.32 fold enrichment (6-mer frequency, TF over GST control)"
same,binding signal,ERG,"1.28 fold enrichment (6-mer frequency, TF over GST control)"
same,binding signal,ELF1,"1.29 fold enrichment (6-mer frequency, TF over GST control)"
same,binding signal,EHF,"1.26 fold enrichment (6-mer frequency, TF over GST control)"
same,binding signal,SPI1,"1.32 fold enrichment (6-mer frequency, TF over GST control)"
same,binding signal,SPIB,"1.29 fold enrichment (6-mer frequency, TF over GST control)"
same,binding signal,ELK3,"1.32 fold enrichment (6-mer frequency, TF over GST control)"
same,binding signal,FEV,"1.29 fold enrichment (6-mer frequency, TF over GST control)"
same,binding signal,ETV5,"1.29 fold enrichment (6-mer frequency, TF over GST control)"
same,binding signal,HSF1,"1.48 fold enrichment (6-mer frequency, TF over GST control)"
same,binding signal,SPIC,"1.26 fold enrichment (6-mer frequency, TF over GST control)"
same,binding signal,ELF4,"1.32 fold enrichment (6-mer frequency, TF over GST control)"
same,binding signal,ELK4,"1.27 fold enrichment (6-mer frequency, TF over GST control)"
same,binding signal,ETV2,"1.31 fold enrichment (6-mer frequency, TF over GST control)"
same,binding signal,ELF3,"1.56 fold enrichment (6-mer frequency, TF over GST control)"
same,binding signal,CRX,"1.24 fold enrichment (6-mer frequency, TF over GST control)"
same,binding signal,ETV1,"1.36 fold enrichment (6-mer frequency, TF over GST control)"
